# Test results: PubChem BioAssay (Tox21)
# Values without a mark were called inactive. Activity calls are given as the source filed them. The call rests on the fitted dose curve; in most records, active means well fitted curve in the direction sought with a large enough effect in the repeat runs; inconclusive means weak or mixed curves; inactive means flat fitted curve, though single readings scatter.
# Assay: qHTS assay to test for compound auto fluorescence at 590 nm (red) in HepG2 cells (AID 720674)
# Conditions: HepG2 autofluorescence, red 540/590 nm, 1 h; series mostly up to 91.3 µM; fluorescence, relative to Rose Bengal: at the top concentration
# Description: U.S. Tox21 Program National Center for Advancing Translational Sciences [NCATS] NIH Chemical Genomics Center [NCGC] U.S. Environmental Protection Agency [EPA] National Institutes of Environmental Health Sciences [NIEHS] National Toxicology Program [NTP] U.S. Food and Drug Administration [FDA] Tox21 Assay Overview: Compound auto fluorescence often interferes with screening of the compound library against various biological targets and signaling pathways. Some of these compounds may have fluorophoric properties. Such properties may interfere with the assay outputs resulting in false positives and/or negatives. To decrease such complications and ensure the compound activities are relevant in terms of biological response, the Tox21 10K compound library was screened for auto fluorescence. From the fluorophores used as reporter signals in our screening assays, the auto fluorescence equivalencies of compounds against three fluorophores have been evaluated: Triamterene, Fluorescein and Rose Bengal sodium for blue, green and red fluorescence, respectively. The fluorescence intensities were measured using Excitation/Emission wavelengths at 405/460nm, 485/535nm and 540/590nm for blue, green and red labels, respectively. This assay includes the red fluorescence data.
# Tox21 Assay Protocol Summary: 2,000 HepG2 cells in 5 uL of culture medium (MEM containing 10% FBS) per well were dispensed into black wall/clear bottom 1536-well plates using a Multidrop Combi Dispenser (ThermoFisher Scientific, Waltham, MA). The assay plates were incubated overnight at 37 C to allow cell attachment to the well bottom, followed by the transfer of 23 nL compound or DMSO vehicle by a pintool work station (Kalypsys , San Diego, CA). After the assay plates were incubated for 1 hr at 37 C and 5% CO2, fluorescence intensities in the assay plates were measured by an Envision (PerkinElmer, Shelton, CT) plate reader using three labels for measuring blue, green and red fluorescence at […] 460, 535 and 590 nm respectively.
# On the % scale 0 is the no-effect control and ±100 the full control effect.
SMILES,"fluorescence, relative to Rose Bengal",outcome
NC(=O)N1c2ccccc2CC(=O)c2ccccc21,0.633% [at 46 µM],
N[C@@H](CCC(=O)O)C(=O)O,,inactive
CCCCN(CCC(=O)OCC)C(C)=O,0.247%,
OCCCCCO,-0.0478% [at 95.7 µM],
CCN[C@@H]1C[C@H](N)[C@@H](OC2OC(CN)=CCC2N)[C@H](O)[C@H]1O[C@H]1OC[C@](C)(O)[C@H](NC)[C@H]1O (stereo not given in full),-0.164% [at 46 µM],
Nc1ccn([C@@H]2O[C@H](CO)[C@@H](O)C2(F)F)c(=O)n1,0.638% [at 46 µM],
O=C(O)c1cc(C(=O)O)cc(C(=O)O)c1,-0.578% [at 95.7 µM],
CC(C)(C)C(=O)Oc1ccc(S(=O)(=O)Nc2ccccc2C(=O)NCC(=O)O)cc1,-0.687% [at 46 µM],
CCCCOCCOC(=O)CCCCCCCCC(=O)OCCOCCCC,-0.0061%,
CC12CCC(C(=O)C1=O)C2(C)C (stereo not given),-0.174% [at 95.7 µM],
CN1CCC(=C2c3ccccc3CCc3cccnc32)CC1,-0.129% [at 46 µM],
CC(C#N)(CCC(=O)O)N=NC(C)(C#N)CCC(=O)O (stereo not given),-0.0474%,
CCCCCCCCN1CCCC1=O,-0.0375%,
[Ca+2],-0.0798%,
O=[N+]([O-])c1ccc(/C=N\O)o1,0.44% [at 46 µM],
C[C@@H]1C[C@H]2[C@@H]3C[C@H](F)C4=CC(=O)C(Cl)=C[C@]4(C)[C@@]3(F)[C@@H](O)C[C@]2(C)[C@@]1(O)C(=O)CO,-0.0392% [at 46 µM],
NCCCC(N)(C(=O)O)C(F)F (stereo not given),0.0979% [at 46 µM],
CC(=O)Nc1ccc(OCC(O)CNC(C)C)cc1 (stereo not given),0.0665% [at 46 µM],
CC(C)[C@H]1CC[C@@H](C)CC1=O,0.0353%,
CCN1C=CN(C)C1C (stereo not given),-0.205%,

SMILES,"fluorescence, relative to Rose Bengal",outcome
COc1ccnc(CS(=O)c2nc3cc(OC(F)F)ccc3[nH]2)c1OC (stereo not given),,inactive
CCC(C)(CN(C)C)OC(=O)c1ccccc1 (stereo not given),-0.657% [at 18.6 µM],
CCCCCC(=O)OCCc1ccccc1,-0.136%,
[K+],-0.145%,
C=CC(=O)OCCCl,0.0929% [at 95.7 µM],
CC1=NS(=O)(=O)c2cc(Cl)ccc2N1,0.261% [at 46 µM],
Nc1c2c(nc3c1CCC3)CCCC2,0.588% [at 46 µM],
CC(C)C[C@@H](N)C(=O)O,-0.375% [at 46 µM],
Cc1ccnc(NS(=O)(=O)c2ccc(N)cc2)n1,0.0946% [at 18.6 µM],
Cc1nc2ccc(CN(C)c3ccc(C(=O)N[C@@H](CCC(=O)O)C(=O)O)s3)cc2c(=O)[nH]1,,inactive
CCC(=O)OCc1ccccc1,-0.325%,
C[N+]1(C)[C@@H]2CC(OC(=O)[C@H](CO)c3ccccc3)C[C@H]1[C@@H]1O[C@@H]12 (stereo not given in full),0.0381% [at 46 µM],
C=C[Si](OC(C)=O)(OC(C)=O)OC(C)=O,0.0536%,
CO/N=C(\C(=O)N[C@@H]1C(=O)N2C(C(=O)O)=C(CSc3nc(=O)c(O)nn3C)CS[C@H]12)c1csc(N)n1,-0.41% [at 46 µM],
COc1cc2c(cc1OC)-c1cc3ccc(OC)c(OC)c3c[n+]1CC2,-0.552%,
CCOC(=O)COc1cc(-n2ncc(C(F)(F)F)c(C)c2=O)c(F)cc1Cl,-0.275%,
CC(=O)N[C@H]1[C@H]([C@H](O)[C@H](O)CO)OC(C(=O)O)=C[C@@H]1N=C(N)N,-0.0347% [at 46 µM],
CC1=NN(c2cccc(S(=O)(=O)O)c2)C(=O)C1,-0.0655%,
O=C(O)Cc1csc(-c2ccc(Cl)cc2)n1,0.0006% [at 46 µM],
CC(C)CCCO,0.0275%,
